Experimental data taken from PubChem BioAssay AID720700 (The Scripps Research Institute Molecular Screening Center, 2013).
About 3,100 (0.84%) of roughly 370,000 compounds were called active. This excerpt belongs to a sample that is enriched for actives. Values without a mark were called inactive. Rule as the data show it: active = inhibition above about 9.5%; inactive = the rest.

Target: 1-phosphatidylinositol 4,5-bisphosphate phosphodiesterase gamma-1 (Homo sapiens) (UniProt P19174)
Assay: PLC-gamma1 enzyme inhibitors, primary screen, biochemical, fluorescence, purified enzyme (AID 720700)
Conditions: purified PLC-gamma1, fluorogenic substrate, at 12.2 µM, active compounds read high

1-phosphatidylinositol 4,5-bisphosphate phosphodiesterase gamma-1 (Homo sapiens), sequence (P19174 whole entry, looked up): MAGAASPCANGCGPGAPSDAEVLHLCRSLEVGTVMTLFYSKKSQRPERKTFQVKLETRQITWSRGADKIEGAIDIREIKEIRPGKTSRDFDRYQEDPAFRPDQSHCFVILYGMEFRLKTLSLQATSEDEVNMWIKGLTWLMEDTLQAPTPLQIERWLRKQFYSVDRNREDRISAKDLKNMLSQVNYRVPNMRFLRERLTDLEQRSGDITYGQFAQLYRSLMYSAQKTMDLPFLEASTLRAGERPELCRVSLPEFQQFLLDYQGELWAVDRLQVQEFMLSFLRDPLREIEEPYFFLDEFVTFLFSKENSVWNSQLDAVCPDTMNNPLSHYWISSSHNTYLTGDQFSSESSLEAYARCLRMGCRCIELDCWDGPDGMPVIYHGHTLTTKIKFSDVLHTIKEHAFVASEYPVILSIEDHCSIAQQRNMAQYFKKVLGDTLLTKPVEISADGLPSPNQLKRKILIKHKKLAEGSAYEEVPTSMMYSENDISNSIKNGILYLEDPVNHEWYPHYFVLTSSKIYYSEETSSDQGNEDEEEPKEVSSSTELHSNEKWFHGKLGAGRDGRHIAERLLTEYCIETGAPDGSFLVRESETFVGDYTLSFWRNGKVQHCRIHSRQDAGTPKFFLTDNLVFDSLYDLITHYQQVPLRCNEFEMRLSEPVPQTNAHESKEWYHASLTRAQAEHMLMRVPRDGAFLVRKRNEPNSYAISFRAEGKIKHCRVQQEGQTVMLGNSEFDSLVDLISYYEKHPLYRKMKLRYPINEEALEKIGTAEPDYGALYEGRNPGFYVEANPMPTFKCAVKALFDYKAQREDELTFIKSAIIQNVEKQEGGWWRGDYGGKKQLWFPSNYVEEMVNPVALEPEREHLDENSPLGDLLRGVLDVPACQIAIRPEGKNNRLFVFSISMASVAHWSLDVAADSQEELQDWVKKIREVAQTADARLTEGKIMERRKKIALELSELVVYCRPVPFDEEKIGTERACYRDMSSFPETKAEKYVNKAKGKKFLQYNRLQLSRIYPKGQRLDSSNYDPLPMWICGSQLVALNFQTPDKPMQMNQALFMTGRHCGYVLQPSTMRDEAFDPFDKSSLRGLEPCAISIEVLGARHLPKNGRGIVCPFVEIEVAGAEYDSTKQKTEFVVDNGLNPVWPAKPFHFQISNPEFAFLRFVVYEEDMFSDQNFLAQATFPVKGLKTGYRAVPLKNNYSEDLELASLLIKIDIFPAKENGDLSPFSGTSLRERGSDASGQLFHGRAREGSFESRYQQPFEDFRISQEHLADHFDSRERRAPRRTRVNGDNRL

Row | SMILES | inhibition
1 | COc1ccc2c(c1)CN1CN(CCc3ccccc3)S(=O)(=O)CC21 (centres undefined) | -10.3%
2 | COC(=O)c1ccccc1NC(=O)CSc1n[nH]c(-c2ccncc2)n1 | 1.06%
3 | Cc1ccc(C(=O)C2CCN(CC(=O)NCCC(C)C)CC2)cc1 | -6.25%
4 | CN1[C@H](Cc2ccccc2)COc2cccc(N3CCSCC3)c2S1(=O)=O | -5.49%
5 | Cc1nc(CNc2ncnc3ccc(-c4ccc5c(c4)OCO5)cc23)cs1 | -104%
6 | COc1ccc(-c2ccc(CN3C(CC(C)C)C(=O)N(Cc4cn(CC5CCCCC5)nn4)CCS3(=O)=O)cc2)cn1 (centres undefined) | -1.63%
7 | Cc1ccc(NC(=S)N(Cc2ccco2)C(C)c2cccs2)cc1 (centres undefined) | 9.84% (active)
8 | CC(C)Cn1cnc2c1c(=O)n(CC(=O)NN)c(=O)n2Cc1ccccc1 | -18.6%
9 | COc1ccc(N2CCN(CCNS(=O)(=O)c3ccc(C(C)(C)C)cc3)CC2)cc1 | -1.02%
10 | O=C(NCC1COc2ccccc2O1)c1ccc(NC(=O)c2cc(F)ccc2F)cc1 (centres undefined) | -4.17%
11 | Cc1ccc(CSc2nnc(SCC(=O)NN=Cc3cc(Br)ccc3F)s2)cc1 | 1.18%
12 | O=c1c2ccccc2c(-c2ccccc2)nn1-c1ccccn1 | 2.78%
13 | CC(=O)OCCN1CCCC12CCC(c1ccccc1)CC2 (centres undefined) | -1.82%
14 | C=CC[C@@H](CC(=O)N[C@@H](CO)Cc1ccccc1)C(=O)NCCOC(=O)[C@@H](CC=C)CC(=O)OC(C)(C)C | 5.69%
15 | O=C(c1ccccn1)c1ncc(C(F)(F)F)cc1Cl | 1.59%
16 | O=c1c([N+](=O)[O-])cc(C(F)(F)F)cn1Cc1cccc(Cl)c1 | 11.6% (active)
17 | CCN(CC)C(=O)CC[C@@H]1CC[C@]2(CCCN(S(=O)(=O)C3CCCCC3)C2)O1 | -1.56%
18 | O=C(c1cccc(N2CCCC2=O)c1)N1CCOCC1 | -4.42%
19 | CCCCCCCCNS(=O)(=O)/C=C/c1cc(C)ccc1CNC(=O)OC(C)(C)C | -1.88%
20 | O=C(CN1CCOCC1)Nc1c(Cl)cc(Cl)cc1Cl | 0.95%
21 | CC(N=Cc1nc(-c2ccccc2)oc1O)c1ccccc1 (centres undefined) | 14.1% (active)
22 | S=c1[nH]nc(-c2cccnc2)n1/N=C/C(Cl)=C\c1ccccc1 | 12.7% (active)
23 | COCCNc1nc(N)c([N+](=O)[O-])c(N2CCCCCC2)n1 | 7.3%
24 | CCCCn1c(SCC(=O)N2CCCC2=O)nc2cc(S(N)(=O)=O)ccc21 | 9.56% (active)
25 | CC(C)CNC(=O)OCc1cn(Cc2ccc(F)cc2)nn1 | -0.35%
26 | O=C(CN1CCCc2ccccc21)NCc1ccc(F)cc1 | -1.61%
27 | Cc1ccc(Cn2ccc(NC(=O)C3C4CCC(C4)C3C(=O)O)n2)cc1 (centres undefined) | 9.61% (active)

Row | SMILES | inhibition
28 | Cc1cc(C)cc(NS(=O)(=O)c2ccc(Oc3ncc(C(F)(F)F)cc3Cl)cc2)c1 | -1.75%
29 | O=C(NCCC1=CCCCC1)C1CCN(S(=O)(=O)c2ccc(Cl)s2)CC1 | -0.14%
30 | CCOc1cc2[nH]c(=S)n(Cc3ccc(C(=O)N4CCN(C)CC4)cc3)c(=O)c2cc1OCC | -0.53%
31 | COCCCN(C(=S)Nc1c(C)cc(C)cc1C)C(C)c1ccncc1 (centres undefined) | 12.6% (active)
32 | CN(C)/C=C(/C(=O)c1ccccc1Cl)S(C)(=O)=O | -0.96%
33 | CCOC(=O)[C@]12CCCCC/C=C\1N(Cc1ccc(OC)cc1)C(=O)[C@H]2CC(=O)NCCCN1CCCC1=O | 1.96%
34 | Cc1cc(C)n2ncc(C(=O)Nc3ccc4c(c3)OCCO4)c2n1 | -0.99%
35 | CCC(=O)Nc1nc(OC)cc(OC)n1 | 2.37%
36 | CN1c2ccc(C=O)c3c(C=O)ccc(c23)N(C)C1(C)C | -156%
37 | O=C(Nc1ccc(Br)cc1)OCCN1C(=O)CCC12CCC(c1ccccc1)CC2 (centres undefined) | 4.23%
38 | Cc1cc(NC(=O)c2ccccc2C)no1 | 3.09%
39 | O=C(Nc1ccccc1Cl)/C(Cl)=C(\Cl)S(=O)c1ccccc1 (centres undefined) | 12.4% (active)
40 | O=C(NC1CCC1)c1ccc(C#CC2CC2)cn1 | -0.59%
41 | COc1ccccc1C(=O)NC1CCCCN(C(C)C)C1=O (centres undefined) | 2.47%
42 | CCC(=O)OCCCN1C(=O)CCC12CCC(c1ccccc1)CC2 (centres undefined) | 1.02%
43 | COC(=O)[C@]12C[C@H](CC(=O)NCc3ccccc3)C(=O)N(CCc3ccc(OC)c(OC)c3)C1=C[C@H](C(C)(C)C)O[C@@H]2C | 1.65%
44 | Cc1ccc(NC(=S)NNC(=O)CSc2nnc(SCc3ccccc3Cl)s2)cc1 | -4.17%
45 | COC(=O)[C@@]12CCCCC3=C1N(CCC3)C(=O)[C@H]2CC(=O)NCc1cccc2ccccc12 | 3.71%
46 | Cc1ccnc(SCC(=O)Nc2cccc(S(=O)(=O)N3CCOCC3)c2)n1 | 1.32%
47 | COc1cccc(Cn2cc(COC(=O)Nc3ccc(F)cc3)nn2)c1 | -1.49%
48 | O=c1ccc2c(-c3ccccc3S(=O)(=O)O)c3ccc(O)c(O)c3oc-2c1O | 25.2% (active)
49 | CCCCNc1ccc(C(=O)Nc2cccc(C)n2)cc1[N+](=O)[O-] | 16.8% (active)
50 | CCOC(=O)[C@]12CCCC3=C1N(CCC3)C(=O)[C@@H](CC(=O)N1CCSCC1)C2 | 4.63%
51 | C=CCN(C(=O)[C@@H](CCCC)[C@@H](O)c1ccc(Cl)cc1)c1ccccc1 | -0.11%
52 | Cc1ccccc1NC(=O)Cn1nnc(-c2ccccc2F)n1 | 0.94%
53 | C=CCN(C)CC#Cc1ccccc1 | 1.26%
54 | CC[C@]12c3[nH]c4ccc(Cl)cc4c3CCN1C(=O)[C@@H](CC(=O)NCCN1CCOCC1)C[C@@H]2C(=O)N1CCN(C(=O)C2CC2)CC1 | 0.47%

Row | SMILES | inhibition
55 | O=C(c1ccc2c(c1)OCO2)N1CCNc2ccccc2C1 | 9.9% (active)
56 | N#Cc1ccccc1OC[C@@H](O)CN1CCC(C(O)(c2ccccc2)c2ccccc2)CC1 | 2.31%
57 | COc1ccc(C(=O)CC(=O)c2ccc(C)cc2)c(O)c1 | -16%
58 | CCN(CC)Cc1csc2ccc(Br)cc12 | 9.63% (active)
59 | Cc1cc(C(=O)NNC(=O)c2cccc(S(=O)(=O)N3CCOCC3)c2)c2ccccc2n1 | 1.34%
60 | O=C(NCc1cccnc1)c1cc(C2CCCN(C(=O)CCCc3ccccc3)C2)on1 (centres undefined) | 3.28%
61 | CCc1ccc(-c2nc(SCC(=O)NC3CCCC3)n[nH]2)cc1 | 9.58% (active)
62 | O=C1N/C(=N\N=C\c2ccco2)SC1Cc1ccc(F)cc1 (centres undefined) | 2.17%
63 | O=C(CCS(=O)(=O)c1ccccc1)Nc1ccc(Cl)c(Cl)c1 | -5.17%
64 | COc1ccc(CCNC(=O)COC(=O)Cc2cccc(F)c2)cc1 | -3.08%
65 | CCC(=O)Nc1ccc(S(=O)(=O)NCC2CCCO2)cc1 (centres undefined) | 3.4%
66 | CC(C)Cn1cnc2c1c(=O)n(CC(O)c1ccccc1)c(=O)n2CC(C)C (centres undefined) | 16.4% (active)
67 | COP(=O)(O)CNC(=O)OCc1ccccc1 | 2.2%
68 | CN(C)/C=C/c1c(C#N)c(=O)ncn1Cc1ccccc1 | 2.62%
69 | C[C@@H]1COc2cccc(N3CCCC3)c2S(=O)(=O)N1C | -3.06%
70 | CCOC(=O)C1CCN(C(=O)C(C)(C)NC(=O)Nc2ccc(F)c(F)c2)CC1 | 6.44%
71 | O=C(CSc1nnc(-c2cccc(Cl)c2)n1Cc1ccco1)Nc1ccc(OCc2ccccc2)cc1 | 2.27%
72 | C=CCN1C(C(=O)OC)CN(Cc2cn(Cc3ccccc3)nn2)CCS1(=O)=O (centres undefined) | 2.03%
73 | COCCCNC(=O)C1CC(=O)N(c2ccc(C)cc2)C1 (centres undefined) | -0.12%
74 | O=C(N1CCOCC1)N1CC[C@H]2[C@H](CCCN2Cc2ccc(F)cc2)C1 | -1.67%
75 | CN(CCO)c1cccc2c1S(=O)(=O)N(Cc1cn(Cc3ccc(C(F)(F)F)cc3)nn1)Cc1ccccc1O2 | -12.9%
76 | COc1ccc(-n2c(SCC(=O)Nc3ccccc3-c3ccccc3)nnc2-c2cccnc2)cc1 | -0.54%
77 | COc1ccc(C=C2CCC3C(CCCC34OCCO4)C2=O)cc1 (centres undefined) | 3.51%
78 | O=C(O)c1ccc(Cn2c(=S)[nH]c3cc(Cl)ccc3c2=O)cc1 | 11% (active)
79 | COCCN(C(=O)CCC(=O)Nc1nccs1)C(C(=O)NCCC(C)C)c1ccc(F)cc1 (centres undefined) | 3.17%
